# Source: publication PMC4336329 (PLoS ONE, 2015)
# Among all 310,000 compounds or so, about 14,000 (4.5%) showed an effect of 50% or more. The effect is printed as a negative number. What follows is part of a selection rich in strong results, with near analogues and random picks from the rest.
# Biological target: human ether-à-go-go-related gene (hERG) potassium channel (human, UniProt Q12809)
# Assay: primary screen, population patch clamp on CHO cells stably expressing hERG; higher = less effect of the substance
# 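Also: peak tail current of the secondary pulse compared with the same well before compound.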
# Chain of human ether-à-go-go-related gene (hERG) potassium channel (Q12809 whole entry, looked up): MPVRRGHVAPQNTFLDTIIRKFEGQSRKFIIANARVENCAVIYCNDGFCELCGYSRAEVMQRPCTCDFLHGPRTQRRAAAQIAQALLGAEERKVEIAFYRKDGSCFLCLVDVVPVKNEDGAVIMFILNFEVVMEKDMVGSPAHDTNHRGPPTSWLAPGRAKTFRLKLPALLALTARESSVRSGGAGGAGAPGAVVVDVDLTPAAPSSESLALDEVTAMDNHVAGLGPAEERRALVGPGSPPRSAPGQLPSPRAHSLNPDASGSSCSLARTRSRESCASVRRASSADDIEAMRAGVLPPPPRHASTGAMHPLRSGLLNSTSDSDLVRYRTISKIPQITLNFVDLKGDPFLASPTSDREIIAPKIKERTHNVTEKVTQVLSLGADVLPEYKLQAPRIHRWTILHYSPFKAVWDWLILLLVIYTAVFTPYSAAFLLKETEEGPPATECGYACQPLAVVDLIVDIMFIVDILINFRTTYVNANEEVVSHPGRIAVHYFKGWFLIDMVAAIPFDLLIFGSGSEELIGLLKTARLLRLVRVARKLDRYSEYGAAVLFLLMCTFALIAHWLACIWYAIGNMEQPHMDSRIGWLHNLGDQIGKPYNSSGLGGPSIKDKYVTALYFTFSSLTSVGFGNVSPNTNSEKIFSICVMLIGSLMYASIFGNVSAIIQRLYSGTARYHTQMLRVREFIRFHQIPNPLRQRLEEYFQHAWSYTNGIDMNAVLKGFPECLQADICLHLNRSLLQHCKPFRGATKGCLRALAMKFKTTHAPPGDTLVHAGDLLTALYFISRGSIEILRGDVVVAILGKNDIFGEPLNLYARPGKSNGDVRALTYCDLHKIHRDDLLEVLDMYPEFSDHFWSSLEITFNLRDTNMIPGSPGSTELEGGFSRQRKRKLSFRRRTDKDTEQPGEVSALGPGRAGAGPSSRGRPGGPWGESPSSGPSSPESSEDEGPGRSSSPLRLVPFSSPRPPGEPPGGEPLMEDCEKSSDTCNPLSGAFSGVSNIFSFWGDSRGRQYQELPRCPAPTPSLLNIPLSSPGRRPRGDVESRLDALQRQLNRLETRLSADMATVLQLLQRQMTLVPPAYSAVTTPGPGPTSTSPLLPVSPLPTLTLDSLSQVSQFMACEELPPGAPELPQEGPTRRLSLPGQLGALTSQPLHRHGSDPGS
row,SMILES,"hERG current change (%, negative = inhibition) at 10uM [%]"
1,O=C(Cc1ccc(F)cc1)N1CCC(N2CCC(C(=O)N3CCOCC3)CC2)CC1,9.76
2,CC(Sc1nnc(-c2cccs2)n1-c1ccccc1)C(=O)NCc1ccc2c(c1)OCO2 (stereo not shown),-74.8
3,COc1ccc(Cl)cc1Nc1nc(-c2cccnc2)cs1,5.19
4,CCOC(=O)C(C(=O)OCC)N(C#N)c1nc(OC)nc(N(C)C)n1,-4.52
5,COc1cccc(C(=O)NC2CC(C)(C)Cc3c2cnn3-c2cccc(F)c2)c1OC (stereo not shown),-52.3
6,Nn1c(SCC(=O)NC2CCCCC2)nnc1-c1ccccc1F,-3.17
7,CCOc1ccc(C(=O)NCC(=O)N2CCN(C/C=C/c3ccccc3)CC2)cc1OCC,-41.7
8,NC1=NC(=O)C(CC(=O)c2ccc(Cl)cc2)S1 (stereo not shown),1.23
9,COCCNC(=O)CSc1ncnc2sc(-c3ccccc3)cc12,2.83
10,COc1ccc(C(=O)c2c[nH]c(C(=O)NCCCn3ccnc3)c2)cc1,0.775
11,O=C(Nc1ccccc1)c1cccn(Cc2ccccc2)c1=O,13.7
12,CS(=O)(=O)CCC(C(=O)n1nnc2ccccc21)N1C(=O)c2ccccc2C1=O (stereo not shown),-3.22
13,O=C(COc1ccc(Cl)cc1)Nc1c(-c2cccs2)nc2ccccn12,-14.4
14,Cc1c(NP(=O)(C(C)(C)C)C(C)(C)C)c(=O)n(-c2ccccc2)n1C,26.4
15,Cc1nn(Cc2ccccc2)c(C)c1NC(=O)CSc1nc(C2CC2)nc2c1cnn2-c1ccccc1,8.84
16,O=C1CCCN1CCCNS(=O)(=O)c1cccc(F)c1,25.9
17,C=CCOC(=O)C1=C(C)NC(=S)NC1/C=C/c1ccccc1 (stereo not shown),-4.63
18,O=C(Nc1ccccc1)N1CCN(c2ccc(F)cc2)CC1,-7.74
19,COC(=O)C1=C(N)Oc2cc(C)[nH]c(=O)c2C1c1ccccc1OC (stereo not shown),9.48
20,CC(O)c1nc2cc([N+](=O)[O-])ccc2n1Cc1ccccc1 (stereo not shown),1.79
21,Cn1c(SCCC(=O)O)nnc1-c1ccncc1,1.73
22,O=C(C(c1ccccc1)c1ccccc1)N1CCN(CCN2C(=O)c3cccc4cccc(c34)C2=O)CC1,-4.74

row,SMILES,"hERG current change (%, negative = inhibition) at 10uM [%]"
1,CCOc1ccc(N(Cc2ccc(C(=O)O)cc2)S(=O)(=O)c2ccc(C)cc2)cc1,-12.5
2,COc1ccc(-c2cn(CC3CCCCC3)nn2)cc1,15.3
3,COc1cc(OC)c(OC)cc1CN1CCN(Cc2ccc(C(F)(F)F)cc2)CC1,-42.3
4,CC(=O)OCCN(Cc1ccccc1)Cc1ccc2c(c1)OCO2,-10.8
5,Cc1ccc(S(=O)(=O)n2nc(OC(=O)c3ccccc3F)cc2N)cc1,9.49
6,CCOc1cccc(N2CCN(CCNC(=O)Nc3ccc(C)cc3)CC2)c1C,-57
7,COc1cccc(C(=O)NC2CC3CCCC(C2)N3CC(=O)Nc2ccccc2C(F)(F)F)c1 (stereo not shown),15.8
8,CCOC(=O)c1cc2c(=O)n3ccccc3nc2n(CCOC)c1=NC(=O)C(C)(C)C,-4.45
9,Cc1nn(Cc2c(Cl)cccc2Cl)c(C)c1N,9.12
10,CCC1CCCCN1CCCn1c(=S)[nH]c2ccccc2c1=O (stereo not shown),-56.2
11,Cc1cccc(N(CC(=O)N2CCOCC2)S(C)(=O)=O)c1,6.69
12,NC(=O)[C@@H]1CCCN1Cc1nc(-c2ccc(C(F)(F)F)cc2)no1,-5.68
13,c1ccc(Cc2noc(CN3CCCN(C4Cc5ccccc5C4)CC3)n2)cc1,-80
14,CCc1ccc(N2CC(C(=O)OCC(=O)Nc3ccc(C#N)cc3)CC2=O)cc1 (stereo not shown),-57.9
15,O=C(CSc1cccc[n+]1[O-])Nc1ccc(C(F)(F)F)cc1[N+](=O)[O-],4.31
16,Cc1ccccc1CSCCNC(=O)CCSc1ccccc1,2.74
17,N#C/C(=N\[O-])c1nc(-c2ccccc2)cs1.[K+],-8.69
18,Cc1ccc(C(=O)N(C)CCOc2ccccc2)cc1S(=O)(=O)N1CCOCC1,-15.6
19,CC1CCCCN1CC(=O)Nc1ccc2c(c1)OCO2.O=C(O)C(=O)O (stereo not shown),-20.1
20,COc1cc(OC)cc(C(=O)N[C@H](C(=O)Nc2ccc3c(c2)OCO3)C(C)C)c1,11
21,COc1cccc(CN2CCN(c3cccc(C(F)(F)F)c3)CC2)c1OC,-23.9
22,CCOC(=O)N1CCN(C(=O)c2ccc3c(c2)sc2nc(-c4ccccc4)cn23)CC1,-49.3

row,SMILES,"hERG current change (%, negative = inhibition) at 10uM [%]"
1,COc1ccc(N2CC(C(=O)Nc3c4c(nn3-c3ccc(OC)cc3)CS(=O)(=O)C4)CC2=O)cc1 (stereo not shown),21.4
2,C=CCn1c(SCC(=O)N2CCCC2)nc2c([nH]c3ccccc32)c1=O,-29.6
3,CCN(CC)S(=O)(=O)c1ccc(/C=C/C(=O)OCC#N)cc1,-12.4
4,Cc1ccc(SC(C)C(=O)N2CCC(C(N)=O)CC2)cc1 (stereo not shown),20.1
5,O=C(Nc1ccc(S(=O)(=O)Nc2cnc3ccccc3n2)cc1)c1ccccc1Br,-10.5
6,CCc1nnc(NC(=O)Cc2ccc(Br)cc2)s1,12.4
7,O=C(/C=C/c1cccc(Br)c1)NC1CCN(Cc2ccccc2)CC1,-71.1
8,CCOc1ccc(N2CC(C(=O)OCC(=O)c3ccc(OC)cc3)CC2=O)cc1 (stereo not shown),-56
9,O=C(OCc1nnc(-c2ccccc2)o1)c1cc2ccccc2cc1O,8.95
10,COC(=O)c1ccccc1NC(=O)CN1CCN(C23CC4CC(CC(C4)C2)C3)CC1,-77.5
11,Cc1ccc(CN2C3=NCCN3c3ccccc32)cc1.Cl,-68.3
12,O=C(COC(=O)CNS(=O)(=O)c1ccccc1)NC12CC3CC(CC(C3)C1)C2,-18
13,CC1CCc2nc(NC(=O)CN3CCN(Cc4ccc5c(c4)OCO5)CC3)sc2C1 (stereo not shown),-66.7
14,Clc1ccccc1Cn1nnc(-c2ccccc2)n1,4.02
15,COc1ccc(C(=O)CSc2nnc(-c3cccs3)n2-c2ccccc2)cc1,4.83
16,O=C(Cc1nnc(NC(=O)Nc2ccccc2F)s1)NCc1ccccc1,8.98
17,COC(=O)c1cccc(NC(=O)Cn2nnc3ccccc32)c1,0.234
18,CCOc1ccc(S(=O)(=O)N2CCN(C(=O)c3ccc(-n4cncn4)c([N+](=O)[O-])c3)CC2)cc1,-71.5
19,COC(=O)c1cc(C(=O)N2CCN(c3ccccc3OC)CC2)cc([N+](=O)[O-])c1,-34.7
20,O=C(C1CCN(c2nnc(-n3cccc3)s2)CC1)N1CCc2ccccc2C1,-60.3
21,CCN(CC)CCCNC(=O)c1cn(CC)c2ccc(S(=O)(=O)N3CCc4ccccc4C3)cc2c1=O,-52.9
22,CCN1C(=O)/C(=C2\C=Cc3cc(C)ccc3N2CC)OC1=S,0.13

row,SMILES,"hERG current change (%, negative = inhibition) at 10uM [%]"
1,COc1cc(C(=O)NC2CC(C)(C)Cc3c2cnn3-c2ccccc2)cc(OC)c1OC (stereo not shown),8.92
2,Cc1cccc(NC(=O)CSc2nnc(-c3ccco3)c(-c3ccco3)n2)c1C,-66.4
3,CCOc1ccc(/C=C(\C)C(=O)c2c(C)cc(C)[nH]c2=O)cc1,5.24
4,CC(C)c1cc(NCC2CCCO2)n2c(nc3ccccc32)c1C#N (stereo not shown),-41
5,Cc1cc(C)c(S(=O)(=O)NC2CCN(Cc3ccccc3)CC2)c(C)c1.Cl,-47.6
6,COc1cc2cc(C)nc(Cc3cccc4ccccc34)c2cc1OC,8.53
7,CN(CCCNC(=O)COc1cc(=O)n(C)c2ccccc12)Cc1ccccc1,-18.1
8,O=C(NC1CC(=O)N(c2cccc(F)c2)C1)N1CCN(C(=O)c2ccco2)CC1 (stereo not shown),-26.1
9,CCOc1ccc(NC(=O)CN(C)C(=O)c2cccnc2Sc2ccc(Cl)cc2)cc1OCC,-52.4
10,Cc1cc(C(=O)N/N=C/c2ccc(-c3cccc(Cl)c3)o2)n[nH]1,11.3
11,Cc1[nH]n(-c2ccccc2)c(=O)c1C=NC1CCCCC1,-10.5
12,Cc1ccc(S(=O)(=O)c2cc3c(=O)n4cccc(C)c4nc3n(CC3CCCO3)c2=N)cc1C (stereo not shown),2.35
13,Nn1c(SCC(=O)Nc2ccc(S(N)(=O)=O)cc2)nnc1C(F)(F)F,0.037
14,OC(CN1CCN(Cc2ccccc2)CC1)c1ccccc1 (stereo not shown),-30.3
15,O=S(=O)(Cc1cc(NCc2ccccc2)nc(-c2ccncc2)n1)c1ccccc1,20.3
16,CCN(CCCNC(=O)c1[nH]c(C)c(C(C)=O)c1C)c1cccc(C)c1,-18.2
17,CC(O)C(=O)O.COc1ccc(CN(CC(O)COc2cccc3[nH]cc(C)c23)C(C)(C)C)cc1 (stereo not shown),-60.6
18,CSCC[C@H](NC(=O)c1cccs1)C(=O)N1CCC2(CC1)NCCc1[nH]cnc12,10.2
19,COc1ccc2ncc(S(=O)(=O)c3ccccc3)c(N3CCN(c4ccccc4)CC3)c2c1,-8.4
